CD11b adhes inh = inhibitors of CD11b/CD18 adhesion to fibrinogen, primary screen, K562 cells, luminescence; Integrin beta-2 (Homo sapiens) + Integrin alpha-M (Homo sapiens), P05107+P11215; inhibition, % at 10 µM; ATPlite luminescence; Mn2+ added to activate the integrin; AID 1497, 2009; 0.54% of 93,000 active;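 active = primary inhibition of 50% or more at 10 µM, then 40% or more on retest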
CYP2C9 inhib = blockers of cytochrome P450 2C9 activity – biochemical, luminescence, ADME assay, primary screen | 20% of 96,000 active | CYP2C9 Supersomes, luciferin-H conversion | inhibition, % at 5 µM | P11712;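 active = blocking of liver enzyme CYP2C9 beyond about 50% at 5 µM, limit read from the data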
CYP2C19 inhib = blockers of cytochrome P450 2C19 activity – biochemical, luminescence, ADME assay, primary screen | 21% of 96,000 active | inhibition, % at 5 µM | AID 778, 2007 | CYP2C19 Supersomes, luciferin-H EGE luminescence, 30 min;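 active = CYP2C19 inhibition above a set limit at 5 µM in the primary screen, cut at about 50% in these data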;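 note: plate controls were negative control wells for no effect and 2.5 mM tranylcypromine positive control for full effect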
Target sequence (P33261 whole entry, looked up): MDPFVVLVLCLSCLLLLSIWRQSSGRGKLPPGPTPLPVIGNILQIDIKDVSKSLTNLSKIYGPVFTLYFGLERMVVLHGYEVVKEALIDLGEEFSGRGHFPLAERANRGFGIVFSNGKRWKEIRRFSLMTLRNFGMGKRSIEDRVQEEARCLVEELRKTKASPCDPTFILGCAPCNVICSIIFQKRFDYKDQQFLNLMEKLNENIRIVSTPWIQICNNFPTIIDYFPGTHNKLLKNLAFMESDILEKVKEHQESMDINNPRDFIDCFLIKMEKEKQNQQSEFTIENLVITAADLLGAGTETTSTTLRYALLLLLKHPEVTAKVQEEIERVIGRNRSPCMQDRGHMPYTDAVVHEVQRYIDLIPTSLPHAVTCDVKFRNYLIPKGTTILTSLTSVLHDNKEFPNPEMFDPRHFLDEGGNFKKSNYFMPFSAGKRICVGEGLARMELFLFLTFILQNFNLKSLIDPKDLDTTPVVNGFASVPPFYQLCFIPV
CYP2C19 activ = human CYP2C19 activators, primary screen, biochemical, luminescence. Cytochrome P450 2C19 (Homo sapiens), P33261. recombinant CYP2C19, luciferin-H EGE luminescence; stronger effect = higher value; 0 = fully inhibited enzyme, 1 = untreated enzyme. activation factor at 5 µM. 96,000 tested, under 10 active;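 active = activation factor of at least 2 at 5 µM in the primary screen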;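 note: 0 = wells with 2.5 mM tranylcypromine and 1 = vehicle-only wells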
CYP2C9 activ = human CYP2C9 activators, primary screen, biochemical, luminescence. Cytochrome P450 2C9 (Homo sapiens), P11712. recombinant CYP2C9, luciferin-H conversion; stronger effect = higher value; factor 1 = untreated enzyme, 0 = blocked. activation factor at 5 µM. 1.4% of 96,000 active. AID 1024, 2008;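 active = activation factor of 2 or more for CYP2C9 at a 5 µM dose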;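 note: 0 = sulfaphenazole-blocked wells and 1 = vehicle-only wells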
CD11b adhes enh = enhancers of CD11b/CD18 adhesion to fibrinogen, primary screen, K562 cells, luminescence | ATPlite luminescence | 0.07% of 93,000 active | activation, % at 10 µM;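 active = 10 µM primary screen giving 50% or more activity, confirmed by 40% or more on retest at that dose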
* = called active by the depositor; / = no result shown. A selection: hits, their analogues and other compounds. The true share with any hit is near 28%.

SMILES	CD11b adhes inh	CYP2C9 inhib	CYP2C19 inhib	CYP2C19 activ	CYP2C9 activ	CD11b adhes enh
COc1ccc(S(=O)(=O)Nc2cc(C)c(O)c(S(=O)(=O)c3ccccc3)c2)cc1	-11	79*	53*	0.5	0.2	5
CCOC(=O)C1CCCN(c2ncnc3c2cnn3-c2cccc(C)c2)C1 (stereo not drawn)	-6	23	14	0.9	0.8	5
CN(C)S(=O)(=O)Nc1ccc2c(c1)Cc1ccccc1-2	-4	94*	43	0.6	0.1	-5
O=C(O)C1C(c2ccccc2)C(C(=O)Oc2ccc(O)cc2)C1c1ccccc1 (stereo not drawn)	-8	80*	11	0.9	0.2	4
CC(=O)Nn1cnc2c(c1=O)C1(CCCC1)Cc1ccccc1-2	16	62*	88*	0.1	0.4	3
Cc1cc(C)nc(NC(=O)C(C)C)n1	6	16	-1	1	0.8	-1
CN(C)S(=O)(=O)c1ccc(NC(=O)CN2CCN(C(c3ccccc3)c3ccccc3)CC2)cc1	-14	3	-4	1	1	0
CN(C)/C=C(\C#N)C(=O)c1cccc(Oc2ccc(Br)cc2)c1	20	29	92*	0.1	0.7	-3
CCCCNC(=O)CC1Nc2ccccc2NC1=O (stereo not drawn)	-5	-17	-18	1.2	1.2	-2
COc1cccc(NS(=O)(=O)c2nc3nc(C)cc(C)n3n2)c1	-14	-7	-4	1	1.1	-2
COc1ccc(S(=O)(=O)Nc2cccc(/C=C/C(=O)O)c2)cc1	5	/	/	/	/	-1
Cc1[nH]nc(SCC(=O)N2CCCCC2)c1[N+](=O)[O-]	-4	48	65*	0.4	0.5	-3
CC1CCN(S(=O)(=O)c2ccc3c(c2)CCN3C(=O)CCC(=O)O)CC1	/	-17	7	0.9	1.2	/
CCOC(=O)N1CCN(C(=O)c2nn(-c3cc(OC)cc(OC)c3)c(=O)c3ccccc23)CC1	-23	80*	63*	0.4	0.2	1
CCCC(=O)Nc1sc(C)c(-c2ccc(OC)cc2)c1C#N	-7	/	/	/	/	14
Cc1ccc(C2c3c(oc4ccccc4c3=O)C(=O)N2c2nnc(C(C)C)s2)o1 (stereo not drawn)	0	13	-5	1.1	0.9	6
O=C(/C=C/c1ccc(F)cc1)NCCc1ccc2c(c1)OCCO2	3	/	/	/	/	10
O=C(CCn1c2c(c3ccccc31)CCCC2)NNC(=O)c1cccc([N+](=O)[O-])c1	-5	/	/	/	/	12
Cc1ccccc1OCC(=O)NCC1CCCO1 (stereo not drawn)	-21	1	45	0.5	1	-4
COc1ccc(OCc2nnc(SC(C)C(=O)Nc3nccs3)n2-c2ccccc2)cc1 (stereo not drawn)	-2	60*	50	0.5	0.4	0
O=C(/C=C/Nc1cccc(O)c1)c1ccccc1	69*	-5	37	0.6	1.1	-2
CCc1cc2cccc(C)c2nc1SCC(=O)NNC(=O)c1ccco1	-1	-48	-17	1.2	1.5	2
c1cn(C23CC4CC(CC(C4)C2)C3)cn1	/	96*	87*	0.1	0	/
CCc1ccc(NC(=O)COC(=O)C2(c3ccc(Cl)cc3)CCCC2)cc1	101	/	/	/	/	-6
CC(C)Oc1cccc(-c2cc(C(=O)N3CCN(c4ncccn4)CC3)c3ccccc3n2)c1	48	84*	29	0.7	0.2	-4
SMILES	CD11b adhes inh	CYP2C9 inhib	CYP2C19 inhib	CYP2C19 activ	CYP2C9 activ	CD11b adhes enh
O=C(NCCCO)c1ccc2[nH]c3ccccc3c2c1	-10	32	64*	0.4	0.7	-1
O=C(O)COc1ccc(/C=N/n2c(COc3ccccc3)nc3ccccc3c2=O)cc1	1	/	/	/	/	5
Cc1cc(C)c2c(=O)n(-c3ccccc3)[nH]c2n1	-1	-5	-3	1	1.1	-4
O=C(O)C1C2C=CC(O2)C1C(=O)NCc1ccccc1Br (stereo not drawn)	3	18	7	0.9	0.8	-2
Cc1cc(C)n(CC(O)Cn2ccc3ccccc32)n1 (stereo not drawn)	-2	41	72*	0.3	0.6	-4
CN(C)S(=O)(=O)N1CCN(C(=O)c2ccccc2Cl)CC1	-13	-2	76*	0.2	1	2
CCOc1ccc2c(c1)C(=NNC(=O)c1ccncc1)c1cc(OCC)ccc1-2	-13	/	/	/	/	16
O=C(Nc1cc(C(F)(F)F)ccc1N1CCOCC1)c1cccc(F)c1	17	4	83*	0.2	1	-1
CCOC(=O)N1CCC2(CC1)C(C(=O)C13CC4CC(CC(C4)C1)C3)C2(C#N)C#N (stereo not drawn)	2	52*	67*	0.3	0.5	-2
N#Cc1c(C(F)(F)F)cc(-c2cccs2)nc1SCc1ccc(Cl)nc1	-3	56*	8	0.9	0.4	15
Cc1ccc(NC(=O)CSc2nnc(NC(=O)CN3CCOCC3)s2)cc1	-12	10	57*	0.4	0.9	-4
CCCc1nc(SCc2cccnc2)c2c(=O)n(C)c(=O)n(C)c2n1	1	90*	100*	0	0.1	4
OCCN1CCN(CCOc2cccc(Cl)c2)CC1	8	-13	-12	1.1	1.1	-4
CCCCCCn1c(SCC(=O)Nc2cc(C)on2)nc2ccccc2c1=O	-53	71*	47	0.5	0.3	11
Brc1cccc(CN2CCCCCCC2)c1	-1	-13	77*	0.2	1.1	-1
O=C(Nc1nc2c(s1)CCCC2=O)c1cnccn1	-9	17	48	0.5	0.8	-1
CCOc1ncccc1C(=O)NCc1ccc(C)cc1	19	/	/	/	/	-6
FC(F)(F)c1ccc(CSc2nccn2-c2ccccc2)cc1	/	88*	82*	0.2	0.1	/
Cc1ccc(NC(=O)c2cc(NC(=O)C3CC=CCC3C(=O)O)ccc2N2CCOCC2)cc1Cl (stereo not drawn)	-1	61*	9	0.9	0.4	3
NC(=O)c1ccc(C(F)(F)F)n(Cc2c(Cl)cccc2Cl)c1=O	-4	20	28	0.7	0.8	16

Assay outcomes from PubChem BioAssay.
